# The supplement of paper PMC10849652
# The full data set covers some 8,800 targets. This sample favours those with a hit. About 0.5% of all pairs of compound and target were hits. A number with no mark means an inactive call.
# Columns and labels:
# Assay in all cases: log2 fold change, soluble protein after heating vs DMSO (PISA); higher = thermal stabilisation; K562 lysate, 10 uM; active = over 0.2 and 3.5 SD of the protein, either way, in both replicates (recomputed)
# ibrutinib = compound: C=CC(=O)N1CCC[C@@H](n2nc(-c3ccc(Oc4ccccc4)cc3)c3c(N)ncnc32)C1 [ibrutinib]
# Method in brief: (§1)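 Dounce homogenisation of K562 pellets in PBS pH 7.4 with 1 mM MgCl2 produced a crude extract, used at 1 mg/mL protein. Exposure to 10 μM compound lasted 30 min, and aliquots were then heated for 3 min across 48°C-58°C, pooled and brought to 0.5% NP-40 at 4°C. The supernatant after 21,000xg for 90 min was quantified by TMTpro 16plex LC-MS/MS with channel sums equalised. Duplicate values are given as log-two fold change in thermal stability relative to solvent controls.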
# [1] = compound: CC(=O)c1cnc2ccc(-c3cc(Cl)c(O)c(Cl)c3)nc2c1N[C@H]1CC[C@H](CN(C)C)CC1
# Method in brief: as §1
# ralimetinib = compound: CC(C)(C)Cn1c(N)nc2ccc(-c3[nH]c(C(C)(C)C)nc3-c3ccc(F)cc3)nc21 [ralimetinib]
# Method in brief: as §1
# [2] = compound: CC(C)(O)CC(=O)NCCn1ccc2ncnc(Nc3ccc(Oc4cccc(C(F)(F)F)c4)c(Cl)c3)c21
# Method in brief: as §1
# [3] = compound: CC(C)C1=C2N=C(C=C(N2N=C1)NCC3=CC=CC=C3)NCCCCCCN
# Method in brief: as §1
# [4] = compound: CC1=C(C(CC(=O)N1)C2=CC=C(C=C2)C(F)(F)F)C(=O)NC3=C(C=C4C(=C3)C=NN4)F
# Method in brief: as §1
# [5] = compound: CC1=C(C2=C(C=C1)C(=O)C3=CC=CC=C3N2CCCN)C
# Method in brief: as §1
# [6] = compound: CC1=C(C=C(C=C1)NC(=O)C2=CC(=CC=C2)C(C)(C)C#N)NC3=CC4=C(C=C3)N=CN(C4=O)C
# Method in brief: as §1
# [7] = compound: CC1=C(C=C(C=C1)NC(=O)C2=CC(=CC=C2)N(C)C)NC(=O)C3=CC=C(C=C3)O
# Method in brief: as §1
# [8] = compound: CC1=CC=C(C=C1)SC2=C3C=C(SC3=CN=C2)C(=O)N
# Method in brief: as §1
# vemurafenib = compound: CCCS(=O)(=O)Nc1ccc(F)c(C(=O)c2c[nH]c3ncc(-c4ccc(Cl)cc4)cc23)c1F [vemurafenib]
# Method in brief: as §1
# [9] = compound: CCCS(=O)(=O)Nc1ccc(F)c(C(=O)c2c[nH]c3ncc(Cl)cc23)c1F
# Method in brief: as §1
# barasertib = compound: CCN(CCCOc1ccc2c(Nc3cc(CC(=O)Nc4cccc(F)c4)[nH]n3)ncnc2c1)CCOP(=O)(O)O [barasertib]
# Method in brief: as §1
# [10] = compound: CC[C@@H]1C(=O)N(C)c2cnc(Nc3ccc(C(=O)NC4CCN(C)CC4)cc3OC)nc2N1C1CCCC1
# Method in brief: as §1
# volasertib = compound: CC[C@@H]1C(=O)N(C)c2cnc(Nc3ccc(C(=O)N[C@H]4CC[C@H](N5CCN(CC6CC6)CC5)CC4)cc3OC)nc2N1C(C)C [volasertib]
# Method in brief: as §1
# [11] = compound: CCn1c(C(=O)N(C2CC2)C2CC2)cc2c3c(ncn3C)c(Nc3cc(C)n(C)n3)nc21
# Method in brief: as §1
# [12] = compound: CCn1cc(-c2ccnc3[nH]c(-c4cccc(CN(C)C)c4)cc23)c(-c2ccc(NC(=O)N(C)C)cc2)n1
# Method in brief: as §1
# [13] = compound: CN1CCC(CNc2ccc3ncc(-c4cccc(OC(F)(F)F)c4)n3n2)CC1
# Method in brief: as §1
# saracatinib = compound: CN1CCN(CCOc2cc(OC3CCOCC3)c3c(Nc4c(Cl)ccc5c4OCO5)ncnc3c2)CC1 [saracatinib]
# Method in brief: as §1
# sotrastaurin = compound: CN1CCN(c2nc(C3=C(c4c[nH]c5ccccc45)C(=O)NC3=O)c3ccccc3n2)CC1 [sotrastaurin]
# Method in brief: as §1
# UniProt O75528, sequence (O75528 whole entry, looked up): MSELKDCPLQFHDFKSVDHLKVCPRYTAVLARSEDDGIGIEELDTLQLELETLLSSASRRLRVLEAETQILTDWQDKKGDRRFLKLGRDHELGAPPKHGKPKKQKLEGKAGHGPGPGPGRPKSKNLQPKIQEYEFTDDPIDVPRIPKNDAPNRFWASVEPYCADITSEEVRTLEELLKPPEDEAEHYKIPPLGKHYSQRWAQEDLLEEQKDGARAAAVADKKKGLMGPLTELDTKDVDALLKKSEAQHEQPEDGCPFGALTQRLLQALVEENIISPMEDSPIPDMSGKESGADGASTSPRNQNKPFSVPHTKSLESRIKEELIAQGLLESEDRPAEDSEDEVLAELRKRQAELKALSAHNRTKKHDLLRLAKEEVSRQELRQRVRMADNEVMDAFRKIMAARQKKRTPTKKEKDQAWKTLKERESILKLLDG
# UniProt Q96DI7, sequence (Q96DI7 whole entry, looked up): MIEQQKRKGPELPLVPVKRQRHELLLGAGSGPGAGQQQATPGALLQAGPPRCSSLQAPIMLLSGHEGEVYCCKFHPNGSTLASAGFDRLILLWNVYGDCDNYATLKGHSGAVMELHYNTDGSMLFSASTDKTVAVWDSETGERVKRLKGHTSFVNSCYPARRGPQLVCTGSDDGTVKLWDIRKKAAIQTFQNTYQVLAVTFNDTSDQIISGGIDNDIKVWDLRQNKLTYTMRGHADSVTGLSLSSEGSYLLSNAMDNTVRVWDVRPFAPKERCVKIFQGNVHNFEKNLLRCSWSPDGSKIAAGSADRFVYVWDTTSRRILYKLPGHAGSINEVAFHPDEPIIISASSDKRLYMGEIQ
# UniProt Q8WVK7, sequence (Q8WVK7 whole entry, looked up): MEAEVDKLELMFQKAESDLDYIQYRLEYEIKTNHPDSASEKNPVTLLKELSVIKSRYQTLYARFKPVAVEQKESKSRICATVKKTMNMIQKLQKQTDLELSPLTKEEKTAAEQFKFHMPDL
# UniProt Q9BWW4, sequence (Q9BWW4 whole entry, looked up): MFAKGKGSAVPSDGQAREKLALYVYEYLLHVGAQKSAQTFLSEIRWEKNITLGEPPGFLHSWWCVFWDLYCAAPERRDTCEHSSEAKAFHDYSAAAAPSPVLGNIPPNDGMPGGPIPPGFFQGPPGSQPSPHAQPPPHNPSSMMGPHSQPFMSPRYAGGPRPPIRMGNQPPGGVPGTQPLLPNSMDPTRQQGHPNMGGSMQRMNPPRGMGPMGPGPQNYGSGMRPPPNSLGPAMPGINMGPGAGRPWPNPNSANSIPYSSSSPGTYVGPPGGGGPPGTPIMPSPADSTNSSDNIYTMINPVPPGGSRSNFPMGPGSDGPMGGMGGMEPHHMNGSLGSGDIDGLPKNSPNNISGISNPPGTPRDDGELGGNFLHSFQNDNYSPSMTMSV
# UniProt Q16563, sequence (Q16563 whole entry, looked up): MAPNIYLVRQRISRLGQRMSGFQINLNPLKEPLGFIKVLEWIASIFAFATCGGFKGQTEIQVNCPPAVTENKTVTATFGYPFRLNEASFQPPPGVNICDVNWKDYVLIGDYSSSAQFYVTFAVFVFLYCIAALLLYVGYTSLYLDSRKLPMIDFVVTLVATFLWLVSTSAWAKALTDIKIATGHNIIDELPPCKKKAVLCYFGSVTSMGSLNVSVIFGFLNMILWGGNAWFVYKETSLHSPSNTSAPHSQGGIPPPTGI
# UniProt Q16637, sequence (Q16637 whole entry, looked up): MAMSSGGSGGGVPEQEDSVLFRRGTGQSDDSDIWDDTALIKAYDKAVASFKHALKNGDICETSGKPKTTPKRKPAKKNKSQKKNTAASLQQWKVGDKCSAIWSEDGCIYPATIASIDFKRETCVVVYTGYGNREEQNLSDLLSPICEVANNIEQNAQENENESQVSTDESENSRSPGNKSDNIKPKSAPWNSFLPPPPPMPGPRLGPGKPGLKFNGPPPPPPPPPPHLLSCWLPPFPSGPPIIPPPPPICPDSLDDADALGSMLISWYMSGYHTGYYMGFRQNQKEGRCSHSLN
# UniProt Q9UNE7, sequence (Q9UNE7 whole entry, looked up): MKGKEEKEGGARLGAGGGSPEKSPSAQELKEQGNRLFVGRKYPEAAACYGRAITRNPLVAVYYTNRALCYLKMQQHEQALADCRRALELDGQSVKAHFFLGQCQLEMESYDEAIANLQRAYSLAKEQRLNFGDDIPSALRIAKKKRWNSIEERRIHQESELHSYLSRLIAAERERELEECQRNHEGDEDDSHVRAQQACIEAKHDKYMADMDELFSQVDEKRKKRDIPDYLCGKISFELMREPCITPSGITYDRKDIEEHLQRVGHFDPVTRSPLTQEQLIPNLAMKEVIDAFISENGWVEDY
# UniProt Q9NYA1, sequence (Q9NYA1 whole entry, looked up): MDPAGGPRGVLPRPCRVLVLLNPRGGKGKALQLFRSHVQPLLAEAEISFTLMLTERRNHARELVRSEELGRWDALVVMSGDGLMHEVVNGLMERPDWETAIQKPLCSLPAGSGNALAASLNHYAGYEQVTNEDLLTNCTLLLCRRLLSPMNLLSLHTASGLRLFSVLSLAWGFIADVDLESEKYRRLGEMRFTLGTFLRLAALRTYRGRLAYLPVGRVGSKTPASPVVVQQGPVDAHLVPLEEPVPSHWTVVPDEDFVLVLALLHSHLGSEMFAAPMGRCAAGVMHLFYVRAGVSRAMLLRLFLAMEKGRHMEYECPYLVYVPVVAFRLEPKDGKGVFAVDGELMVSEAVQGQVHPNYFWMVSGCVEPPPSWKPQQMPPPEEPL
# UniProt Q96EX1, sequence (Q96EX1 whole entry, looked up): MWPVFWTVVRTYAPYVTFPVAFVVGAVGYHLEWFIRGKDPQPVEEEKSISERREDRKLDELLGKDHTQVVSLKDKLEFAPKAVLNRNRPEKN
# UniProt P53985, sequence (P53985 whole entry, looked up): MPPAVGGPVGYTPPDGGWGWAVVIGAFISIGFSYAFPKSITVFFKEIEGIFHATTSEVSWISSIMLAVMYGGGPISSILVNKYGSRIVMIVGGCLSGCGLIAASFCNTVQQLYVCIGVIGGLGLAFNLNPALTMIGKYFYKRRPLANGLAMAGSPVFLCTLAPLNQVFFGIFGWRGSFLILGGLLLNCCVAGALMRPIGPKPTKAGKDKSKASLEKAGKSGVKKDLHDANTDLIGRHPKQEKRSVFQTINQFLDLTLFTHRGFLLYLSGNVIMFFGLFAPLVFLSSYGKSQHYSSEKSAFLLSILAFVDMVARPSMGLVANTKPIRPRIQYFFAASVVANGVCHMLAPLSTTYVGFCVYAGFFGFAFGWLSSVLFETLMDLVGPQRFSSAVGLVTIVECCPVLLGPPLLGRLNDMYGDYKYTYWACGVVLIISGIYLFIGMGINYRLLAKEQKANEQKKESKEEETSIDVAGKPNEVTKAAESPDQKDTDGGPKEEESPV
# UniProt Q6P1M0, sequence (Q6P1M0 whole entry, looked up): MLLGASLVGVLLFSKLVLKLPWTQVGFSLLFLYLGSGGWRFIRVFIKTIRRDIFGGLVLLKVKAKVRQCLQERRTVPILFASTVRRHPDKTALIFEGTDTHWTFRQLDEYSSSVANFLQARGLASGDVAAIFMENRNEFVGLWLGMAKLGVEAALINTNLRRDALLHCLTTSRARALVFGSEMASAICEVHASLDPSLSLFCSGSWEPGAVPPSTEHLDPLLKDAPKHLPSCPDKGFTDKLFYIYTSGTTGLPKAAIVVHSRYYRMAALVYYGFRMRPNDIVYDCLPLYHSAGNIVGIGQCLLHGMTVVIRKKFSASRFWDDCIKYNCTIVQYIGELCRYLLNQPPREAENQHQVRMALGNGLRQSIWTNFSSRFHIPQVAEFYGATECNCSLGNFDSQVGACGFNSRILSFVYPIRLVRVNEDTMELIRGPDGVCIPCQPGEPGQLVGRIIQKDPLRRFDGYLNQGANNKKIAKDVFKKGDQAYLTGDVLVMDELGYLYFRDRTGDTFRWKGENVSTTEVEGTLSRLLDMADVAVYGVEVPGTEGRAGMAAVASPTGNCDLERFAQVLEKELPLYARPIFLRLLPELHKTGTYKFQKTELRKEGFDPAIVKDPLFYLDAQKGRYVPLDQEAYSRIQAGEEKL
# UniProt Q16629, sequence (Q16629 whole entry, looked up): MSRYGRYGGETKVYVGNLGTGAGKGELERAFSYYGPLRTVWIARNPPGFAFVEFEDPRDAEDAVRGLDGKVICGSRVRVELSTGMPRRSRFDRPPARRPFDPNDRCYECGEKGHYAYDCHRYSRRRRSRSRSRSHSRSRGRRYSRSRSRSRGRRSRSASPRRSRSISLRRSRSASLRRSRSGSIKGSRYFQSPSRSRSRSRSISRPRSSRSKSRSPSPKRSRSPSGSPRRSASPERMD
# UniProt Q15633, sequence (Q15633 whole entry, looked up): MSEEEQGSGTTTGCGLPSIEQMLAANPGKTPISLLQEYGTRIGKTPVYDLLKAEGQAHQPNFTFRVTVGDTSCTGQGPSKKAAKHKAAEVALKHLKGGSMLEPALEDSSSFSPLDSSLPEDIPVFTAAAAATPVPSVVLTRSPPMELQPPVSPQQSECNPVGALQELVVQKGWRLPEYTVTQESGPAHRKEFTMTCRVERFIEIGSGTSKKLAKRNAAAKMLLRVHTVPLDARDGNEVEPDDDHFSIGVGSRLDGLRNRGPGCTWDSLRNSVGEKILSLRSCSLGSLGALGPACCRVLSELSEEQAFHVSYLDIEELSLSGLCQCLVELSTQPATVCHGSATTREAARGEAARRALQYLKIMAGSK
# UniProt Q01650, sequence (Q01650 whole entry, looked up): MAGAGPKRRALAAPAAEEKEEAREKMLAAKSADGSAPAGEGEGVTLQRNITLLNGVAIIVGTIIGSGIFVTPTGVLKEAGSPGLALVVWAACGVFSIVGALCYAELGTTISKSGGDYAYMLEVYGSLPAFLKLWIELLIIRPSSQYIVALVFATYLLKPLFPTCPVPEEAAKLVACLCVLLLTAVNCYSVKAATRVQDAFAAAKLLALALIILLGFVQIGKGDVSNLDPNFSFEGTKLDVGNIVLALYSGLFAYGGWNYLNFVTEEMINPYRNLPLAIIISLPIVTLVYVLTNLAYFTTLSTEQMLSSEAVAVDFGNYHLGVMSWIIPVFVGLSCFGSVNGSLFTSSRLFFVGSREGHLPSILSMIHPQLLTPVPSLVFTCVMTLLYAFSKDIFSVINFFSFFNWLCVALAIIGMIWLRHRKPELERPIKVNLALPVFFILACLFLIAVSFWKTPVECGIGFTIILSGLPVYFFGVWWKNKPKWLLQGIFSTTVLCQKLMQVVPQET
Target,log2 fold change (ibrutinib),log2 fold change [1],log2 fold change (ralimetinib),log2 fold change [2],log2 fold change [3],log2 fold change [4],log2 fold change [5],log2 fold change [6],log2 fold change [7],log2 fold change [8],log2 fold change (vemurafenib),log2 fold change [9],log2 fold change (barasertib),log2 fold change [10],log2 fold change (volasertib),log2 fold change [11],log2 fold change [12],log2 fold change [13],log2 fold change (saracatinib),log2 fold change (sotrastaurin)
SLC7A5 (UniProt Q01650),-0.011,-0.01,0.018,-0.042,0.036,-0.031,-0.003,0.075,-0.043,0,-0.027,-0.017,-0.038,-0.031,0.06,-0.001,-0.312 (active),0.183,0.056,0.046
SLC38A10 (UniProt Q9HBR0),0.103,-0.047,-0.025,-0.056,-0.007,-0.051,-0.018,0.032,-0.001,-0.027,0.1,-0.008,0.014,0.111,-0.015,-0.022,-0.229 (active),0.022,0.024,0.015
SYPL1 (UniProt Q16563),0.015,0.004,0.018,-0.058,0,-0.025,-0.018,0.007,0.006,-0.005,-0.006,-0.019,0.076,0.004,0.032,-0.011,-0.418 (active),0.194,0.01,0.023
SSBP3 (UniProt Q9BWW4),0.435 (active),-0.024,0,-0.038,-0.02,-0.021,-0.018,-0.018,0,0.054,-0.02,-0.033,-0.049,-0.001,0.008,0.038,-0.03,-0.083,0.068,-0.005
SNRNP40 (UniProt Q96DI7),-0.008,0.026,-0.03,-0.047,-0.02,0.042,0.332 (active),0.02,0.069,0.029,-0.032,0.019,-0.06,-0.001,-0.024,-0.033,-0.115,0.058,0.01,-0.013
SYNRG (UniProt Q9UMZ2),-0.023,-0.028,-0.016,-0.083,0.015,-0.019,-0.018,-0.042,0.022,-0.052,-0.006,0.022,0.015,0.037,0,-0.019,0.017,-0.1,0.013,-0.009
SRSF7 (UniProt Q16629),-0.114,-0.071,0.074,-0.004,0,-0.005,-0.023,-0.037,0.02,-0.079,0.012,0.03,-0.057,-0.007,0.012,0.017,-0.034,0.193,-0.008,0.028
SPHK1 isoform 2 (UniProt Q9NYA1),-0.088,0.029,0.124,0.061,0.021,0.041,0.041,-0.276 (active),-0.061,-0.036,-0.009,0.034,0.008,-0.051,-0.022,0.171,-0.003,0.056,0.086,0.029
SLC16A1 (UniProt P53985),-0.023,0.002,0.015,0.015,0.003,-0.039,-0.03,0.042,0,-0.006,0.026,-0.015,-0.051,0.07,0.043,-0.034,-0.419 (active),0.256 (active),-0.003,0.02
TARBP2 (UniProt Q15633),-0.013,0,-0.025,-0.042,0.013,0.074,-0.002,0.029,0.062,-0.015,-0.035,0.092,0.093,-0.145,-0.034,-0.016,-0.02,-0.093,0.035,-0.006
SMN1 (UniProt Q16637),-0.085,-0.028,0.01,-0.01,0.002,0.001,-0.018,0.018,0.137,-0.045,0.031,0.075,-0.056,-0.026,0,-0.037,-0.073,-0.031,0.053,-0.039
SMIM12 (UniProt Q96EX1),0.04,0.013,0.021,-0.049,-0.024,-0.008,-0.002,0.038,-0.064,-0.011,0.023,0.024,0.106,0.129,-0.004,0.08,0.355 (active),-0.269,0.041,0.025
TADA3 (UniProt O75528),0.032,0,-0.013,-0.022,0.018,-0.003,-0.005,0.054,0.024,-0.011,-0.007,0.004,0.002,0.008,-0.006,-0.022,-0.122,0.006,-0.017,-0.012
SLC27A4 (UniProt Q6P1M0),-0.004,0.029,0.009,-0.027,0.049,0.077,-0.042,-0.051,0.028,0.003,-0.042,0.127,-0.015,-0.028,-0.106,0,-0.066,-0.008,-0.023,0.083
STUB1 (UniProt Q9UNE7),0.015,0.011,0.005,0,-0.018,0.023,0.032,-0.012,-0.001,-0.019,0.01,0.02,-0.007,-0.072,-0.051,0.018,-0.015,-0.03,0.006,0.004
SKA2 (UniProt Q8WVK7),0.037,0.004,0.016,-0.003,0.014,-0.004,0.032,-0.099,-0.011,-0.03,0,0.014,0.078,0,-0.043,0.02,-0.032,-0.015,0.028,-0.097
